The values below come from PubChem BioAssay (NCATS).

Structures are written as SMILES. The list shows a part of the results. Records with an inconclusive call do not appear. Active and inactive are the calls of the source. The call rests on the fitted dose curve; in most records, active means well fitted curve in the direction sought with a large enough effect; inconclusive means small, poorly fitted or top-dose-only effect, or another doubt; inactive means no such curve, though single readings can be large; an effect the other way counts as inactive or inconclusive.

Sequence of DNA polymerase eta (Homo sapiens) (Q9Y253 whole entry, looked up): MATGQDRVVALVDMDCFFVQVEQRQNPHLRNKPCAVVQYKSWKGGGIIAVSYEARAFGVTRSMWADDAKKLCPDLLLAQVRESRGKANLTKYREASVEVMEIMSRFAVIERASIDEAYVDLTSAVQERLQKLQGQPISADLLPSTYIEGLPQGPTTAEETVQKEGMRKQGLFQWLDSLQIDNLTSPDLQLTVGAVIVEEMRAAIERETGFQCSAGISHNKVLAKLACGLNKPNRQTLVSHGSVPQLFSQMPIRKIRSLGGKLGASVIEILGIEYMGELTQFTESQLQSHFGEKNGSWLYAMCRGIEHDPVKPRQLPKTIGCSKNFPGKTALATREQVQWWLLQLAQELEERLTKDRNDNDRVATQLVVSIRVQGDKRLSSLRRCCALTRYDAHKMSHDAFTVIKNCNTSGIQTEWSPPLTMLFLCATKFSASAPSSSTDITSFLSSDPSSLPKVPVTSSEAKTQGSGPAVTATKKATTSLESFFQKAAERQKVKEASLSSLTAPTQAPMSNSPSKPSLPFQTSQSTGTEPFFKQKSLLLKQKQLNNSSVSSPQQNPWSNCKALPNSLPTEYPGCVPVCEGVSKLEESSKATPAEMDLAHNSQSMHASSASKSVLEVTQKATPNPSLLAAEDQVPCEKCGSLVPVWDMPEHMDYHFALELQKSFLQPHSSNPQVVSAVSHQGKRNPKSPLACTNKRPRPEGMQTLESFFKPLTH
Sequence of DNA dC->dU-editing enzyme APOBEC-3G (Homo sapiens) (Q9HC16 whole entry, looked up): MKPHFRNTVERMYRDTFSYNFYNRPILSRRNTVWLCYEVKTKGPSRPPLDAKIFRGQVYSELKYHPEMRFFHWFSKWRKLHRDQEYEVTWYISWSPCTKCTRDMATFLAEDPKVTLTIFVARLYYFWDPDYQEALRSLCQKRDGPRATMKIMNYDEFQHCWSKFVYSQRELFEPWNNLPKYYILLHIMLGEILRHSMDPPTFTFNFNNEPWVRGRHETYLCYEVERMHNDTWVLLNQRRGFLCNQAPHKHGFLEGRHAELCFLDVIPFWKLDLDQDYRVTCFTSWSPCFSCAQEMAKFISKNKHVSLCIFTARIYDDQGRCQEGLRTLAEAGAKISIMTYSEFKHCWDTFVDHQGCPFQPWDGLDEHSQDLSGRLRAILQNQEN
Sequence of DNA polymerase iota (Homo sapiens) (Q9UNA4 whole entry, looked up): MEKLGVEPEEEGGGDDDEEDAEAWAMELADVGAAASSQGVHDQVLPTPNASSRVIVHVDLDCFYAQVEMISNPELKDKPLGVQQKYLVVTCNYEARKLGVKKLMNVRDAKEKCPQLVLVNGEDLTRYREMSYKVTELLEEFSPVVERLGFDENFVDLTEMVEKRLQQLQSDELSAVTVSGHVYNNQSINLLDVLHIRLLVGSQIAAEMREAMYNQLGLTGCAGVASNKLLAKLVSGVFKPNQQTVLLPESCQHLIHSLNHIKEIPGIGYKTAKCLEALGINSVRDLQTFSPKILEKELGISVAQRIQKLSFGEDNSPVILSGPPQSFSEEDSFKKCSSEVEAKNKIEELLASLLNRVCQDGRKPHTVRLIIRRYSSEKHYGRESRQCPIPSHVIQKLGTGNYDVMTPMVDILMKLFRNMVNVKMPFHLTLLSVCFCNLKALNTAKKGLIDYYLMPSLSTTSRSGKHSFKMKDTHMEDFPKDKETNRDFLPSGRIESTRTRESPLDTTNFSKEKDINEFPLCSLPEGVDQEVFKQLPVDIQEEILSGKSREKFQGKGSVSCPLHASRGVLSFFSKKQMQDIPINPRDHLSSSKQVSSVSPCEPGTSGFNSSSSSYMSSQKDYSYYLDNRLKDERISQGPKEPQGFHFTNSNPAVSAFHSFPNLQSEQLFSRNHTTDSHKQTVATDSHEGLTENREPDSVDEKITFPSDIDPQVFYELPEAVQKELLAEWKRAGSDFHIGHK

The target in one test is DNA dC->dU-editing enzyme APOBEC-3G (Homo sapiens) (UniProt Q9HC16). Kind of test: qHTS for inhibitors of Vif-A3G interactions: Validation (AID 588379). The conditions noted are these: Vif-A3G protein interaction assay; series mostly up to 46.1 µM. Summed up:
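Yellow fluorescence (Ex 488, Em 500-530) of Vif-coexpressing HeLa A3G-eYFP cells, scanned by Acumen cytometer, reports blocked A3G degradation. Cells plated at 700/well overnight at 37 deg C before compound addition, then a further overnight compound incubation at 37 deg C.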
On to `COc1ccc(/C=C/C(=O)c2ccc(C)s2)cc1`, for which the Potency result is “inactive”.

For the compound `O=C(/C=C/c1ccc(OCc2ccccc2)cc1)c1cccs1`, the Potency result is “inactive”.

For `CC1=CC(=O)C2=C(C)CCC3C(C)C(=O)OC3C12` (centres undefined), the Potency result was “inactive”.

Regarding `COc1ccc(-c2oc3cc(OC)ccc3c(=O)c2O)cc1`, the Potency result is “inactive”.

As for `CC(=O)OC1CCC2(C)C(=CCC3C2CCC2(C)C3C[C@@H]3O[C@]32C(C)=O)C1` (some centres undefined), the Potency entry is “inactive”.

The next test concerns the target DNA polymerase iota (Homo sapiens) (UniProt Q9UNA4). Put plainly: qHTS for Inhibitors of Polymerase Iota: Confirmatory Assay for Cherry-picked Compounds (AID 720496). Further: potency means the concentration at half of the fitted maximal effect. As to conditions: Pol iota primer extension, TAMRA/BHQ fluorescence. The essentials: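 Using TAMRA dequenching as read-out, activity of 10 nM human Pol iota on 50 nM (final) primer/reporter/template substrate was tracked from 0 to 10 min, following a 15 min room-temperature compound preincubation.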
Take `CSc1nnc(SCc2nc3sc(C(=O)O)c(C)c3c(=O)[nH]2)s1`: the Potency was 18.9 µM (active).

For `Cn1c2ccccc2c(=O)c2c(=O)n(Cc3ccco3)c(COc3ccccc3)nc21`, the Potency is 75.2 µM (active).

On to `COc1ccc(Cc2nnc(NC(=O)Cc3cccs3)s2)cc1`, for which the Potency is 16.8 µM (active).

`COCCNC(=O)Nc1ccc2nc(-c3ccco3)c(-c3ccco3)nc2c1`: the Potency is 7.52 µM (active).

With `O=C(COC(=O)c1ccc(F)cc1F)Nc1ncccn1`, the Potency is 21.2 µM (active).

A further test deals with DNA polymerase eta (Homo sapiens) (UniProt Q9Y253). Kind of test: qHTS for Inhibitors of Polymerase Eta: Confirmatory Assay for Cherry-picked Compounds (AID 720502). Further: potency means the concentration at half of the fitted maximal effect. As to conditions: Pol eta primer extension, TAMRA/BHQ fluorescence, 10 min. Summed up:
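Human Pol eta at 10 nM was preincubated with compound for 15 min at room temperature. Reaction was started with TAMRA/BHQ-2-labelled primer-template substrate (50 nM final), with fluorescence read at 0 and 10 min (ex 525, em 598 nm).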
With `CSc1nnc(SCc2nc3sc(C(=O)O)c(C)c3c(=O)[nH]2)s1`, the Potency was 5.36 µM (active).

On to `COc1ccc(Cc2nnc(NC(=O)Cc3cccs3)s2)cc1`, for which the Potency was 19 µM (active).

As for `COCCNC(=O)Nc1ccc2nc(-c3ccco3)c(-c3ccco3)nc2c1`, the Potency was 5.36 µM (active).

For `O=C(COC(=O)c1ccc(F)cc1F)Nc1ncccn1`, the Potency was 37.9 µM (active).
